Values joined by “and” are separate entries in the source; they are usually repeats but may differ in a detail not shown here. Equal entries are not always repeated. The panel holds about 83,000 compounds, 20% with a hit somewhere; the sample as a whole holds those more often.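 Note: values are percent growth. 100 is the growth of untreated cells, values between 100 and 0 indicate rising inhibition; between -100 and 0 indicates cell death.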 Unmarked numbers belong to inactive results. Active and inactive are the calls of the source. How the source made its calls: active means growth percent below 10; inactive means the rest.
How the values were obtained:
Test in all cases: NCI-60 one-dose screen, 48 h (100 = growth as untreated, 0 = no growth, -100 = all killed)
[1] = test system: NCI-H23 lung; details: 10 µM unless noted
[2] = test system: NCI-H226 lung; details: 10 µM unless noted
[3] = test system: NCI-H322M lung; details: 10 µM unless noted
[4] = test system: HOP-62 NSCLC; details: 10 µM unless noted
[5] = test system: NCI-H460 lung; details: 10 µM unless noted
[6] = test system: HOP-92 NSCLC
[7] = test system: NCI-H522 lung; details: 10 µM unless noted
[8] = test system: A549/ATCC NSCLC; details: 10 µM unless noted
[9] = test system: 786-0 renal; details: 10 µM unless noted
[10] = test system: DU-145 prostate; details: 10 µM unless noted
[11] = test system: K-562 leukemia; details: 10 µM unless noted
[12] = test system: MALME-3M melanoma; details: 10 µM unless noted
[13] = test system: MDA-MB-231 breast; details: 10 µM unless noted
[14] = test system: RXF 393 renal; details: 10 µM unless noted
[15] = test system: SF-268 CNS; details: 10 µM unless noted
[16] = test system: SF-539 CNS; details: 10 µM unless noted
[17] = test system: UACC-257 melanoma; details: 10 µM unless noted
[18] = test system: M14 melanoma; details: 10 µM unless noted
[19] = test system: HCT-15 colon; details: 10 µM unless noted
[20] = test system: SF-295 CNS; details: 10 µM unless noted

For `COc1ccc(OC)c(/C=C/[N+](=O)[O-])c1`, the growth [1] was 6.9% (active), the growth [2] was 11.8% and the growth [3] was 69.6%. For the same compound, the growth [4] was 10.5%, the growth [5] was -4.3% (active) and the growth ([6]; 10 µM) was -18% (active). The growth [7] was -64.1% (active), the growth [8] was 28.1% and the growth [9] was -75.2% (active). For the same compound, the growth [10] was 19.8%, the growth [11] was 4.27% (active) and the growth [12] was 24.9%. For the same compound, the growth [13] was 5.7% (active), the growth [14] was -88.7% (active) and the growth [15] was 13.1%. The growth [16] was -6.84% (active), the growth [17] was -12% (active) and the growth [18] was -11.5% (active). The growth [19] was -13.4% (active).

`CCC1(O)CC(OC2CC(N(C)C)C(OC3CC4OC5CC(=O)C(C)OC5OC4C(C)O3)C(C)O2)c2c(cc3c(c2O)C(=O)c2c(O)ccc(O)c2C3=O)C1C(=O)OC` (stereo not drawn) was tested, and the growth [1] was -52.5% (active), the growth [2] was -8.6% (active) and the growth [3] was -32.4% (active). The growth [4] was -26% (active), the growth [5] was -26.3% (active) and the growth [7] was -75.4% (active). For the same compound, the growth [8] was 1.52% (active), the growth [9] was -35.6% (active) and the growth [10] was -12.7% (active). For the same compound, the growth [11] was -39.7% (active), the growth [12] was -95.3% (active) and the growth [13] was -5.87% (active). The growth [14] was -1.64% (active), the growth [15] was -14.3% (active) and the growth [20] was -32.7% (active). For the same compound, the growth [16] was -55.6% (active), the growth [17] was -3.52% (active) and the growth [18] was -95% (active). The growth [19] was -46.1% (active).

In the case of `CN1CCN(c2ccc([N+](=O)[O-])c3no[n+]([O-])c23)CC1`, the growth [1] is reported as -24.1% (active), the growth [2] is reported as -71.9% (active) and the growth [3] is reported as -24.2% (active). For the same compound, the growth [4] was -98.3% (active), the growth [5] was -61.4% (active) and the growth ([6]; 10 µM) was -23.1% (active). The growth [7] was -92.1% (active), the growth [8] was -48.7% (active) and the growth [9] was -78.6% (active). The growth [10] was -27.4% (active), the growth [11] was -18.4% (active) and the growth [12] was -78.8% (active). The growth [13] was -32.1% (active), the growth [14] was -92.8% (active) and the growth [15] was -41.4% (active). For the same compound, the growth [20] was -52% (active), the growth [17] was -95.6% (active) and the growth [18] was -65.2% (active). For the same compound, the growth [19] was -56.3% (active).

In the case of `CO[C@H](/C(C)=C/C=C/C(C)=C/c1coc(C)n1)[C@H](C)[C@H]1C[C@@H](O)[C@@]2(C)O[C@H]2/C=C/[C@@H](C)[C@@H]2C[C@@H](CC(=O)O2)C[C@H]2O[C@@H]2C(=O)O1`, the growth [1] is reported as 24.4%, the growth [2] is reported as 34.8% and the growth [3] is reported as 42.9%. The growth [4] was 11.1%, the growth [5] was 8.2% (active) and the growth [7] was -33.1% (active). For the same compound, the growth [8] was 42.9%, the growth [9] was 15.6% and the growth [10] was -18.9% (active). For the same compound, the growth [11] was -31.6% (active), the growth [12] was 15.2% and the growth [13] was 25.9%. The growth [14] was 13.7%, the growth [15] was 32.5% and the growth [20] was -13.3% (active). The growth [16] was -19.2% (active), the growth [17] was 19.1% and the growth [18] was -0.709% (active). The growth [19] was -31% (active).

Compound `Cc1c(N)nc([C@H](CC(N)=O)NC[C@H](N)C(N)=O)nc1C(=O)N[C@H](C(=O)N[C@H](C)[C@@H](O)[C@H](C)C(=O)N[C@H](C(=O)NCCc1nc(-c2nc(C(=O)NCCC[S+](C)C)cs2)cs1)[C@@H](C)O)C(OC1OC(CO)C(O)C(O)C1OC1OC(CO)C(O)C(OC(N)=O)C1O)c1cnc[nH]1` (stereo partly drawn) has a growth [1] of 37.9% [2.5 µM], a growth [2] of 37.2% [2.5 µM] and a growth [3] of 97.1% [2.5 µM]. For the same compound, the growth [4] was 43.9% [2.5 µM], the growth [5] was 23.1% [2.5 µM] and the growth ([6]; 2.5 µM) was -4.74% (active). It also gave a growth [7] of 57.3% [2.5 µM], a growth [8] of 52.9% [2.5 µM] and a growth [9] of 27.9% [2.5 µM]. The growth [10] was 58.7% [2.5 µM], the growth [11] was 65.8% [2.5 µM] and the growth [12] was 45.9% [2.5 µM]. The growth [13] was 99.2% [2.5 µM], the growth [14] was 20.5% [2.5 µM] and the growth [15] was 61.6% [2.5 µM]. The growth [20] was 8.69% [2.5 µM] (active), the growth [16] was -48.7% [2.5 µM] (active) and the growth [17] was 31.9% [2.5 µM]. The growth [19] was 67.8% [2.5 µM].

In the case of `Oc1cccc2cccnc12`, the growth [1] is reported as 102% and 109% and 104%, the growth [2] is reported as 94.5% and 98.1% and 98.6% and the growth [3] is reported as 104% and 111% and 95.5%. The growth [4] was 94.7% and 98.3% and 104%, the growth [5] was 83.7% and 104% and 102% and the growth ([6]; 10 µM) was 89.1%. The growth [7] was 10.8% and 103%, the growth [8] was 100% and 105% and 111% and the growth [9] was 106% and 105%. For the same compound, the growth [10] was 82% and 108% and 111%, the growth [11] was 44.2% and 106% and 102% and the growth [12] was 96.3% and 98.2%. For the same compound, the growth [13] was 92.9% and 109% and 101%, the growth [14] was 95.7% and 104% and 112% and the growth [15] was 80% and 101%. For the same compound, the growth [20] was 99.7% and 108% and 115%, the growth [16] was 113% and 90.2% and the growth [17] was 80.1% and 98.6% and 111%. The growth [18] was 76% and 102% and 94.3% and the growth [19] was 64.3% and 110% and 97.1%.

`CCCCCCCCCCCC1CCCC(C)N1` (stereo not drawn) gave a growth [1] of 71.4%, a growth [2] of 94.8% and a growth [3] of 127%. The growth [4] was 86.5%, the growth [5] was 87.9% and the growth ([6]; 10 µM) was 15.8%. The growth [7] was -8.02% (active), the growth [8] was 97.2% and the growth [9] was 67.3%. The growth [10] was 92.4%, the growth [11] was 6.23% (active) and the growth [13] was 72%. For the same compound, the growth [14] was 77.7%, the growth [15] was 73.5% and the growth [20] was 100%. For the same compound, the growth [16] was 97.5%, the growth [17] was 77.3% and the growth [18] was 95.3%. It also gave a growth [19] of 27.7%.

In the case of `O=C1c2ccccc2C(=O)C(Cl)C1Cl` (stereo not drawn), the growth [1] is reported as 83.8%, the growth [2] is reported as -74.2% (active) and the growth [3] is reported as 96.1%. The growth [4] was 87.9%, the growth [5] was 101% and the growth ([6]; 10 µM) was -62.4% (active). The growth [7] was -65% (active), the growth [8] was 104% and the growth [9] was 16.8%. For the same compound, the growth [10] was 97.8%, the growth [11] was -7.91% (active) and the growth [12] was -98.5% (active). The growth [14] was -9.44% (active), the growth [15] was 87.5% and the growth [20] was 94.3%. For the same compound, the growth [16] was 89.5%, the growth [17] was 0.891% (active) and the growth [18] was 76.7%. The growth [19] was -86.6% (active).

From PubChem BioAssay (NCI)
